Source: PubChem BioAssay AID463173 (ICCB-Longwood Screening Facility, Harvard Medical School, 2010)
Among all 52,000 compounds or so, about 4,300 (8.3%) were called active. The sample holds actives, similar compounds and a random draw of the others, so the mix is not that of the screen. No stated cut-off is given here; in the data, active means survival mostly below about 52% (no sharp cut-off); inactive means mostly above about 56%.

tested on: DeltatarO mutant; assay: S. aureus survival, RN4220 and DeltatarO strains – OD600, teichoic acid synthesis inhibitors, primary screen (AID 463173); conditions: S. aureus RN4220 wild type/DeltatarO growth, OD600, 18 h, active compounds read low, concentration not given here

Structure (SMILES)	survival
Cc1n[nH]c(C)c1CCN	80% (inactive)
Nc1c(C(=O)Nc2ccc(Br)cc2F)sc2nc3c(cc12)N1CCC3CC1	132% (inactive)
CCOc1ccc(CN(CCc2ccc3c(c2)OCO3)Cc2cccc(OC)c2)cc1	44% (inactive)
CN1C(=O)C(Cc2cccs2)C(=O)N(C)C1=O	80% (inactive)
COc1ccc(C=C2C(=O)NC(=S)NC2=O)cc1	96% (inactive)
COc1ccc(NC(=O)CN2C(=O)C(C)N=C(c3ccccc3)c3ccccc32)cc1OC (centres undefined)	116% (inactive)
CCCC1=Nc2cc(C(=O)NC3CCC(C)CC3)ccc2Sc2ccccc21 (centres undefined)	39% (active)
CSc1nc2ccccc2c(=O)n1-c1ccccc1C	95% (inactive)
COc1ccc(-n2c(/C=C\c3ccccc3F)nc3ccccc3c2=O)c(OC)c1	89% (inactive)
CC(=O)N(C1=NCCCS1)c1ccc(C)cc1	99% (inactive)
O=C(Nc1nc2ccccc2s1)c1cccn(Cc2ccccc2)c1=O	83% (inactive)
Cc1cc(OCC(=O)N2CCN(CCc3ccncc3)CC2)ccc1Cl	49% (inactive)
O=C(COc1cccc(Cl)c1)N1CCN(CCc2ccncc2)CC1	47% (active)
Nc1c(C(=O)Nc2ccc(OC(F)(F)F)cc2)sc2nc3c(cc12)N1CCC3CC1	99% (inactive)
CN1CCN(c2csc3ccc(F)cc3c2=O)CC1	98% (inactive)
CSc1ncc(C(=O)Nc2ccc(Cl)cc2C(=O)c2ccccc2)c(C)n1	98% (inactive)
Cc1ccc(Cn2cccc(C(=O)Nc3cc([N+](=O)[O-])ccc3C)c2=O)cc1	82% (inactive)
O=C(Nc1ccc(Cl)cc1C(=O)c1ccccc1)c1ccccc1Br	24% (active)
O=C(COc1cc(Cl)ccc1Cl)Nc1ccc(Cl)cc1C(=O)c1ccccc1	69% (inactive)
Cc1c(C(c2ccc(F)cc2)c2c(O)c3ccccc3oc2=O)c(=O)n(-c2ccccc2)n1C (centres undefined)	89% (inactive)
COC(=O)c1ccccc1NC(=O)c1cccn(Cc2cccc(Cl)c2)c1=O	73% (inactive)
N#CC(C#N)=Cc1ccc(Sc2ccccc2)o1	72% (inactive)
CC(C)n1cc(C(=O)N(C2CC2)C(C(=O)NC2CCCC2)c2ccccc2)cn1 (centres undefined)	101% (inactive)
OC1(c2cccc(F)c2)CC2CCC(C1)N2Cc1nnnn1CCc1ccccc1 (centres undefined)	85% (inactive)
Cc1cccc(-n2c(/C=C/c3c(C)[nH]c4ccccc34)nc3ccccc3c2=O)c1	120% (inactive)

Structure (SMILES)	survival
CC(C)OC12Oc3ccccc3C=C1N1CCC2CC1 (centres undefined)	80% (inactive)
COc1ccc(CN2CCN(C(=O)COc3ccccc3)CC2)c(OC)c1	184% (inactive)
O=c1c2ccccc2nc(/C=C/c2ccccc2O)n1-c1ccc(Br)cc1	41% (active)
CN1C2CCC1CC(OC(=O)C1(c3ccccc3)CCCC1)C2 (centres undefined)	116% (inactive)
CCOc1ccc(CN2C(=O)c3ccccc3Sc3ccc(C(=O)N4CCC5(CC4)OCCO5)cc32)cc1	74% (inactive)
CCc1ccc(-n2nc(C)c3c2NC(=O)CSC3c2ccc(C(=O)OC)cc2)cc1 (centres undefined)	64% (inactive)
CC(=O)OC1(c2ccccc2)CCN(C)C2CCCCC21 (centres undefined)	91% (inactive)
COc1cc(/C=C/c2nc3ccccc3c(=O)n2-c2ccc(Br)c(C)c2)ccc1O	71% (inactive)
Cc1oc(-c2ccccc2Cl)nc1CN1C(=O)CN=C(c2ccccc2)c2cc(Cl)ccc21	77% (inactive)
Cc1[nH]c2c(C)cccc2c1CCN	37% (active)
CC(C)(C)c1ccc(C(=O)Nc2ccc(Cl)cc2C(=O)c2ccccc2)cc1	6% (active)
Cc1cc(C)cc(-n2c(/C=C/c3cccc(F)c3)nc3ccccc3c2=O)c1	83% (inactive)
CCOc1ccc(CN(CCc2ccc3c(c2)OCO3)Cc2cc(OC)ccc2O)cc1	62% (inactive)
O=c1cccc2n1CC1CC2CN(c2nc(Cl)nc(Cl)n2)C1 (centres undefined)	80% (inactive)
CC(C)Cc1nc2cccnc2n1C1CCNCC1	120% (inactive)
COc1ccc(NC(=O)CN2C(=O)CN=C(c3ccccc3)c3ccccc32)c(OC)c1	99% (inactive)
CC(=O)Nc1c(O)[nH]c(=S)[nH]c1=O	103% (inactive)
CN1CCc2cc3c(c4c2C1Cc1ccccc1-4)OCO3 (centres undefined)	12% (active)
CN1CCN(Cc2cn3ccccc3n2)CC1	104% (inactive)
CSc1ccc(CN2CCN(C(=O)COc3cccc(C)c3)CC2)cc1	84% (inactive)
Cc1oc(-c2ccc(Cl)cc2)nc1CN1C(=O)CN=C(c2ccccc2)c2ccccc21	49% (inactive)
Nc1c(C(=O)Nc2ccc(Cl)cc2)sc2nc3c(cc12)N1CCC3CC1	55% (inactive)
CC(=O)c1ccc(NC(=O)c2sc3nc4c(cc3c2N)N2CCC4CC2)cc1	98% (inactive)
O=c1c2ccccc2nc(/C=C\c2cccc(Br)c2)n1-c1ccc(O)cc1	100% (inactive)
CCc1ccc(-n2nc(C)c3c2NC(=O)CSC3c2ccc(OC)cc2OC)cc1 (centres undefined)	60% (inactive)

Structure (SMILES)	survival
COc1cccc(C2SCC(=O)Nc3c2c(C)nn3-c2ccc(C)c(Cl)c2)c1OC (centres undefined)	55% (inactive)
CCCCn1c(=O)c(C(=O)NC)c(O)c2ccccc21	99% (inactive)
CN1CCc2nc3sc4c(=O)[nH]c(=O)[nH]c4c3cc2C1	79% (inactive)
Cc1ccccc1-c1nc(CN2C(=O)CN=C(c3ccccc3)c3ccccc32)c(C)o1	-1% (active)
Cc1cccc(Cn2cccc(C(=O)Nc3cc(C)on3)c2=O)c1	73% (inactive)
O=c1c2ccccc2nc(/C=C\c2ccccc2F)n1-c1ccc(O)cc1	67% (inactive)
O=C(COc1ccc2ccccc2c1)N1CCN(Cc2ccncc2)CC1	67% (inactive)
Cc1ccc(OCC(=O)N2CCN(Cc3ccc(F)cc3)CC2)cc1	156% (inactive)
COc1ccccc1C1SCC(=O)Nc2c1c(C)nn2-c1cccc(C)c1 (centres undefined)	-1% (active)
CC(C)c1ccc(OCC(=O)N2CCN(CCc3ccccn3)CC2)cc1	66% (inactive)
Cc1cc(-n2c(/C=C/c3cccs3)nc3ccccc3c2=O)ccc1Br	104% (inactive)
Cc1cccc(-n2c(CC3C(=O)Nc4ccc(C)cc43)nc3ccccc3c2=O)c1 (centres undefined)	34% (active)
Cc1ccc(OCC(=O)Nc2ccc(Cl)cc2C(=O)c2ccccc2)cc1C	69% (inactive)
CCN(CC)C(=O)c1ccc(NC(=O)CCn2nc(-c3ccc(C)cc3)c3ccccc3c2=O)cc1	61% (inactive)
COc1ccc(OCC(=O)N2CCN(CCc3ccncc3)CC2)cc1	82% (inactive)
Cc1c(C(c2ccc(Br)cc2)c2c(O)c3ccccc3oc2=O)c(=O)n(-c2ccccc2)n1C (centres undefined)	49% (active)
Cc1ccccc1-n1nc(C)c2c1NC(=O)CSC2c1ccc(N(C)C)cc1 (centres undefined)	43% (active)
Cc1ccc(-n2nc(C)c3c2NC(=O)CSC3c2ccc(O)cc2)cc1Cl (centres undefined)	73% (inactive)
Cc1cccc(-c2nc(CN3C(=O)CN=C(c4ccccc4)c4ccccc43)c(C)o2)c1	-2% (active)
CCc1nc2ccccc2c(=O)n1-c1cccc(OC)c1	91% (inactive)
O=C(COc1ccccc1Cl)N1CCN(CCc2ccccn2)CC1	110% (inactive)
O=C(COc1ccc(Br)cc1)Nc1ccc(Cl)cc1C(=O)c1ccccc1	83% (inactive)
O=S1(=O)CC2(N3CCOCC3)CCCCC21 (centres undefined)	84% (inactive)
O=C(CCc1nc(C2=CCN(Cc3cccc(Cl)c3)CC2)no1)Nc1ccccc1F	81% (inactive)
